Bioassay records from PubChem.
GIRK2 activator: Activators of human GIRK2-containing channels; P48051; HEK293 GIRK2/NPY4 cells, thallium flux fluorescence; activation (% efficacy), % for hits at 75 µM; 34,000 tested, under 10 active; AID 1259324;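 active means primary screen hit, no activity in plain HEK293 cells, and in GIRK2-only cells above 5% efficacy rising with concentration; inactive means the rest, including fluorescent compounds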;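 further: efficacy is normalized control-subtracted fluorescence 15 s after thallium addition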
Target sequence (P48051 whole entry, looked up): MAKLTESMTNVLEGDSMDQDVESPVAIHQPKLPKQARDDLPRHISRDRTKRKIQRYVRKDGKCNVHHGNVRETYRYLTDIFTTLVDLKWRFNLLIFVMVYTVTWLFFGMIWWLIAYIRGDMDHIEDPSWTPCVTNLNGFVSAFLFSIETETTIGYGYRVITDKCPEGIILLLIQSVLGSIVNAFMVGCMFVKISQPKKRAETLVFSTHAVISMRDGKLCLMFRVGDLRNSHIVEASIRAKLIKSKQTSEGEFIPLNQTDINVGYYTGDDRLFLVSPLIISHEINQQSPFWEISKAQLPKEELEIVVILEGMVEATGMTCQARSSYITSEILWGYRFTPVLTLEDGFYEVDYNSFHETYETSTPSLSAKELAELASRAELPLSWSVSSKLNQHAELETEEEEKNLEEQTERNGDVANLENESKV
GluA2 TARP mod: modulators of AMPA receptor GluA2-stargazin complexes | HEK293 GluA2+stargazin, membrane potential dye (FDSS), glutamate EC50; hits were called plate by plate, in both directions | calls only at 30 µM | hit rate 3.5% among 40,000 | AID 1259245;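 active means any of four per-well response measures lying three or more SD from its plate-wide compound average, in either direction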
Each line names hits and unclear results; the compound was inactive in the other large screens; ! = not confirmed by another sample. Many of the other results were omitted from the sample, so hits are more common in it than they were.

CCOc1ccc(S(=O)(=O)NCC2CCN(S(=O)(=O)C3CC3)CC2)cc1F	none
O=C(CSc1nnc(CCn2ccc(=O)[nH]c2=O)o1)c1ccc(F)c(F)c1	none
CCS(=O)(=O)c1ccc(CC(=O)N2CCN(c3nc4c(C)ccc(Cl)c4s3)CC2)cc1	GluA2 TARP mod active (no result: GIRK2 activator)
COc1cn(CC(=O)Nc2ccc(C)cc2)c(CSc2nc(C)cs2)cc1=O	GluA2 TARP mod active
CC(=O)Nc1ccc(S(=O)(=O)NCCC2=CCCCC2)cc1	none (no result: GIRK2 activator)
C#CCn1c(C2CC(=O)N(C(C)(C)C)C2)nc2ccccc21 (stereo not drawn)	none (no result: GIRK2 activator)
CC(=O)Nc1cccc(NC(=O)c2cc3c(=O)n(C)c(=O)n(C)c3s2)c1	GluA2 TARP mod active
CN(C)S(=O)(=O)NCCCn1nc(-c2ccncc2)ccc1=O	none (no result: GluA2 TARP mod)
O=C(NCC1CCN(C(=O)c2cc3ccccc3o2)CC1)c1ccc(Cl)s1	GluA2 TARP mod active
COc1ccc(-c2nnc(NC(=O)c3ccn(C)n3)o2)cc1OC	none
COc1ccc(-c2noc(Cn3ccn4nc(-c5ccc(C)c(C)c5)cc4c3=O)n2)cc1OC	none
O=C1c2ccccc2C(O)(Cc2ccccc2)N1CCCN1CCOCC1 (stereo not drawn)	none (no result: GIRK2 activator)
O=C(c1ccc(OC(F)(F)F)cc1)N1CCC(c2cccs2)CC1	none
Cc1c(C(=O)NC(Cc2c[nH]c3ccccc23)C(=O)O)c(=O)oc2ccccc12 (stereo not drawn)	none (no result: GluA2 TARP mod)
COc1cc(C(=O)Nc2c(C(C)C)cccc2C(C)C)cc(OC)c1OC	GluA2 TARP mod active
Cc1cc2nc(N(CCN3CCOCC3)C(=O)c3ccco3)sc2cc1C	none
O=[N+]([O-])c1cccc(NS(=O)(=O)c2ccc3ccccc3c2)c1	GluA2 TARP mod active (no result: GIRK2 activator)
O=[N+]([O-])c1ccc(S(=O)(=O)NCC2COC3(CCCCC3)O2)cc1 (stereo not drawn)	none
COc1ccc(S(=O)(=O)N2CCCCC2CC(=O)NCCc2ccccc2OC)cc1 (stereo not drawn)	none (no result: GIRK2 activator)
O=C(Nc1ccccc1Br)c1n[nH]nc1Nc1cccc(Cl)c1	none
COc1ccccc1OCC(O)CN1C(C)(C)CC(O)CC1(C)C (stereo not drawn)	none
O=C(Nc1ccc(C(F)(F)F)cc1)c1ccc(S(=O)(=O)NCCc2ccccc2)o1	none
CCc1ccccc1-n1c(C)cn2c3c(=O)n(CC(C)=O)c(=O)n(C)c3nc12	none (no result: GIRK2 activator)
COc1cccc(N2CCN(C(=O)c3n[nH]c4ccccc34)CC2)c1	none
O=C(NCc1ccccc1)C(=O)NCC1CCN(Cc2ccco2)CC1	none
CC(=O)Cc1nsc(NC(=O)c2cc(-c3ccc([N+](=O)[O-])cc3)oc2C)n1	GluA2 TARP mod active
COc1ccc(S(=O)(=O)N2CCCCC2CC(=O)NCCCc2ccccc2)cc1 (stereo not drawn)	none (no result: GIRK2 activator)
COCCOC(=O)C1=C(C)NC(=O)NC1c1ccc(OC(F)F)c(OC)c1 (stereo not drawn)	none (no result: GIRK2 activator)
COc1cccc(CCNC(=O)CC2CCCCN2S(=O)(=O)c2ccc(Cl)cc2)c1 (stereo not drawn)	GluA2 TARP mod active (no result: GIRK2 activator)
COc1ccc(NS(=O)(=O)c2cccc([N+](=O)[O-])c2)cc1	none (no result: GIRK2 activator)
O=C(Cn1c(=O)n(C2CC2)c(=O)c2nscc21)Nc1ccc(F)c(Cl)c1	GluA2 TARP mod active
CCCOc1cn(-c2ccc(F)cc2)nc1C(=O)NCCc1ccccc1	none
CCCN1C(=O)/C(=C/c2ccc(N3CCCC3)cc2)NC1=S	GluA2 TARP mod active (no result: GIRK2 activator)
CCOc1ccc(-c2ccc(=O)n(CCNS(=O)(=O)c3cc(OC)ccc3OC)n2)cc1	none (no result: GIRK2 activator)
Cc1nc(N2CCN(CCO)CC2)nc(N2CCCCC2)c1[N+](=O)[O-]	none
CC1(C)CC2CC(C)(CN2Cc2c(O)ccc3ccccc23)C1 (stereo not drawn)	GluA2 TARP mod active (no result: GIRK2 activator)
O=C(Cc1cccs1)NCC(c1ccco1)N1CCOCC1 (stereo not drawn)	none
O=C(N1CCOCC1)N1CCN(S(=O)(=O)c2ccc3ccccc3c2)CC1	none
COc1cccc(C(=O)Nc2nnc(-c3ccc(Br)s3)o2)c1	none
Cc1csc(C(=O)NCC2CCN(C(=O)c3cc4ccccc4o3)CC2)c1	GluA2 TARP mod active
CCOc1cccc2cc(C(=O)Nc3ccc(OC)cc3)c(=O)oc12	none
O=C(NCCCn1ncccc1=O)c1csc(-c2ccccc2)n1	none
COc1ccccc1CNC(=O)CC1CCCCN1S(=O)(=O)c1ccc(Cl)cc1 (stereo not drawn)	none (no result: GIRK2 activator)
CC(O)(CNC(=O)c1cc(C(F)(F)F)cc(C(F)(F)F)c1)C1CC1 (stereo not drawn)	none
COc1ccc(/C=C2\Oc3c(cc4c(c3C)OCN(Cc3ccco3)C4)C2=O)cc1OC	GluA2 TARP mod active
COc1ccc(CNC(=O)C(=O)NCC2CCN(Cc3ccco3)CC2)cc1	GluA2 TARP mod active
COc1ccc(S(=O)(=O)CC(=O)N2CCN(c3nc4c(C)ccc(Cl)c4s3)CC2)cc1	none (no result: GIRK2 activator)
Cc1cccc(Cn2c(C3CC(=O)N(Cc4ccc(F)cc4)C3)nc3ccccc32)c1 (stereo not drawn)	none (no result: GIRK2 activator)
CC(=O)c1ccc(NC(=O)CSc2ncc(S(=O)(=O)c3ccc(Cl)s3)c(N)n2)cc1	none
COc1ccc(NC(=O)CSc2ccc(NC(=O)c3ccco3)nn2)cc1OC	GluA2 TARP mod active
COc1cc(CSc2c(CC(C)C)cnc3c2c(=O)n(C)c(=O)n3C)cc(OC)c1	GluA2 TARP mod active (no result: GIRK2 activator)
O=C(Nc1cccc(C(F)(F)F)c1)c1ccc(S(=O)(=O)N2CCCC2)o1	none
CCOc1ccc(OCCNC(=O)Cc2cccc3ccccc23)cc1	none
N#Cc1ccccc1Cn1cc(-c2nc(-c3cnccn3)no2)ccc1=O	GluA2 TARP mod active
O=C(NC1CCCCCC1)c1n[nH]c2ccccc12	none (no result: GIRK2 activator)
CCCc1ccc(S(=O)(=O)Nc2ccc3c(c2)N(C(=O)c2cccs2)CC3)cc1	none
CC1=C(C(=O)OC(C)(C)C)C(c2ccccc2F)NC(=O)N1 (stereo not drawn)	GluA2 TARP mod active (no result: GIRK2 activator)
COc1ccc(OCC(=O)Nc2ccc3c(c2)N(C(=O)c2cccs2)CC3)cc1	none (no result: GluA2 TARP mod)
CCN(CC)S(=O)(=O)CCNC(=O)c1ccccc1	GluA2 TARP mod active (no result: GIRK2 activator)
CC(C)(C)c1cc(NCCCn2ccnc2)n2ncc(-c3ccccc3)c2n1	none
COc1ccc(C(=O)N/N=C\c2ccc3nccnc3c2)cc1	none (no result: GluA2 TARP mod)
Cc1cccn2c(=O)c3cc(C(=O)N4CCCC(C)C4)n(Cc4ccccc4)c3nc12 (stereo not drawn)	none
CCOC(=O)N1CCN(S(=O)(=O)c2cc(N3C(=O)CCS3(=O)=O)ccc2C)CC1	none
O=C(CN1CC(c2nc(-c3ccsc3)no2)C1)Nc1ccc(F)c(Cl)c1	none (no result: GluA2 TARP mod)
COc1ccc(-c2ccc(=O)n(Cc3cc(C)ccc3C)n2)cc1	GluA2 TARP mod active
CCCc1nc2ccccc2n1Cc1ccccc1OC	GluA2 TARP mod active (no result: GIRK2 activator)
CC1CCN(c2nc3c(c(=O)[nH]c(=O)n3C)n2CC(O)COc2ccc(Cl)cc2)CC1 (stereo not drawn)	none (no result: GIRK2 activator)
CCC(=O)Nc1sc2c(c1-c1nc3ccccc3s1)CCN(Cc1ccccc1)C2	none (no result: GIRK2 activator)
Cc1ccc(C)c(Cn2nc(-c3ccc(Cl)cc3)ccc2=O)c1	none
CCCNC(=O)Cn1cc(OC)c(=O)cc1CSc1nc(C)cc(C)n1	GluA2 TARP mod active
O=C(CSc1ccc(NC(=O)c2ccco2)nn1)NC1CCCC1	none
Cc1cc(C)c(C)c(OCC(O)CN2CC(C)CC(C)C2)c1 (stereo not drawn)	GluA2 TARP mod active
O=C(O)c1ccc(/C=C/C(=O)c2ccco2)cc1	GluA2 TARP mod active (no result: GIRK2 activator)
COC(=O)Nc1ccc(S(=O)(=O)N2CCCC(C(=O)Nc3ccc4ccccc4c3)C2)cc1 (stereo not drawn)	none (no result: GIRK2 activator)
COc1ccc(N2CCN(C(c3cccs3)C(C)NS(=O)(=O)c3ccc(Cl)cc3)CC2)cc1 (stereo not drawn)	GluA2 TARP mod active (no result: GIRK2 activator)
